For 19 molecules, composite z-score and z-score results are on record in PubChem BioAssay.

The test system of test [1] is PRMT1 (protein arginine N-methyltransferase 1). Put plainly: small molecules binding arginine methyltransferase PRMT1 – biochemical, small-molecule microarray, 635 nm fluorescence, primary screen (AID 1088).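 Note: binding of Prmt1 protein to compounds spotted on small-molecule microarray slides.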 As to conditions: higher = more signal.
Test [2] in a line: growth effects on S. cerevisiae YJM789 – YJM789 clinical isolate, OD600, 24 h, basal, primary screen (AID 1089).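 Note: growth of clinical yeast isolate S. cerevisiae YJM 789 seeded 1000 cells per well; test concentration not given here.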 As to conditions: higher = more signal, called active from +8 up or from −8 down.
Test [3] is described as follows: S. pombe growth modifiers, basal conditions – strain 972, OD600, 24 h, no modulator, primary screen (AID 1090).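 Note: basal condition with compound alone and no growth modifier present; test concentration not given here.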 As to conditions: S. pombe 972 growth, higher = more signal, called active from +8 up or from −8 down.
Test [4] is described as follows: budding yeast growth modifiers under rapamycin – strain BY4716, OD600, 96 h, primary screen (AID 1091). Note: test concentration not given here. As to conditions: S. cerevisiae BY4716 + rapamycin, higher = more signal, called active from +8 up or from −8 down.
Test [5] addresses Torsin-1A-interacting protein 2 (Homo sapiens) (UniProt Q8NFQ8). Kind of test: small molecules binding lysate-expressed LULL1 – cell lysate, human LULL1 lysate, 635/667 nm fluorescence, primary screen (AID 1092).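 Note: probe is lysate of COS7 cells overexpressing human LULL1; score merges per-feature 667 nm fluorescence with signal-to-noise.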 As to conditions: small-molecule microarray, hLULL1 lysate binding, 635 nm fluorescence; higher = more signal.
A short description of test [6]: optical density change of DRC41 E. coli – strain DRC41, OD650, 24 h, E. coli filamentation project, primary screen (AID 1093).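 Note: MC1000 strain lacking acrAB efflux and sulA so SOS filamentation is blocked; test concentration not given here.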 As to conditions: E. coli DRC41 growth, higher = more signal, called active from +8 up or from −8 down.
Test [7] in a line: probe aLefty2 binding to arrayed compounds – biochemical, biotinylated probe, 635/667 nm fluorescence, primary screen (AID 1094).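 Note: score merges spot fluorescence near 667 nm with spot signal-to-noise ratio.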 As to conditions: small-molecule microarray, higher = more signal.
The subject of test [8] is Noggin (protein binding on small-molecule microarray). Kind of test: small molecules binding Noggin protein – biochemical, 635/667 nm fluorescence, primary screen (AID 1095).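 Note: score merges 667 nm feature fluorescence with signal to noise over triplicate slides.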 As to conditions: 635 nm fluorescence, higher = more signal.
Test [9] deals with Neurogenic locus notch homolog protein 3 (Homo sapiens) (UniProt Q9UM47). Put plainly: small molecules binding NOTCH3 protein – biochemical, 635/667 nm fluorescence, primary screen (AID 1096). As to conditions: small-molecule microarray, 635 nm fluorescence, higher = more signal.
Test [10] can be described thus: probe aEGFR binding to arrayed compounds – biochemical, biotinylated probe, 635/667 nm fluorescence, primary screen (AID 1097).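 Note: probe is a biotinylated anti-EGFR antibody binding compounds printed on slides; score combines fluorescence near 667 nm and signal to noise of each spot.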 As to conditions: small-molecule microarray, higher = more signal.

Activity calls are given as the source filed them.

Torsin-1A-interacting protein 2 (Homo sapiens), sequence (Q8NFQ8 whole entry, looked up): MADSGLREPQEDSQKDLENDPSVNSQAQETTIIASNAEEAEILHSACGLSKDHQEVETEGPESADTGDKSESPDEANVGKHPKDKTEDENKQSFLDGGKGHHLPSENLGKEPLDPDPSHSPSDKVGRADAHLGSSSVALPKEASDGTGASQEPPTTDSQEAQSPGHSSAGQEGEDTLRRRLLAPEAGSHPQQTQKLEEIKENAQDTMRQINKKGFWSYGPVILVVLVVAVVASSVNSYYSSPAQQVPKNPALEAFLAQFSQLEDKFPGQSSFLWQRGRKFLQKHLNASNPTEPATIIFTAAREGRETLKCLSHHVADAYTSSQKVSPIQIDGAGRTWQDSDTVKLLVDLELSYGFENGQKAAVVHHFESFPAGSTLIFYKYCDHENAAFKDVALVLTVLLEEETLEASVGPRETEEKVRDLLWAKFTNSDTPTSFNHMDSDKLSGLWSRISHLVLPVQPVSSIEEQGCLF
Neurogenic locus notch homolog protein 3 (Homo sapiens), sequence (Q9UM47 whole entry, looked up): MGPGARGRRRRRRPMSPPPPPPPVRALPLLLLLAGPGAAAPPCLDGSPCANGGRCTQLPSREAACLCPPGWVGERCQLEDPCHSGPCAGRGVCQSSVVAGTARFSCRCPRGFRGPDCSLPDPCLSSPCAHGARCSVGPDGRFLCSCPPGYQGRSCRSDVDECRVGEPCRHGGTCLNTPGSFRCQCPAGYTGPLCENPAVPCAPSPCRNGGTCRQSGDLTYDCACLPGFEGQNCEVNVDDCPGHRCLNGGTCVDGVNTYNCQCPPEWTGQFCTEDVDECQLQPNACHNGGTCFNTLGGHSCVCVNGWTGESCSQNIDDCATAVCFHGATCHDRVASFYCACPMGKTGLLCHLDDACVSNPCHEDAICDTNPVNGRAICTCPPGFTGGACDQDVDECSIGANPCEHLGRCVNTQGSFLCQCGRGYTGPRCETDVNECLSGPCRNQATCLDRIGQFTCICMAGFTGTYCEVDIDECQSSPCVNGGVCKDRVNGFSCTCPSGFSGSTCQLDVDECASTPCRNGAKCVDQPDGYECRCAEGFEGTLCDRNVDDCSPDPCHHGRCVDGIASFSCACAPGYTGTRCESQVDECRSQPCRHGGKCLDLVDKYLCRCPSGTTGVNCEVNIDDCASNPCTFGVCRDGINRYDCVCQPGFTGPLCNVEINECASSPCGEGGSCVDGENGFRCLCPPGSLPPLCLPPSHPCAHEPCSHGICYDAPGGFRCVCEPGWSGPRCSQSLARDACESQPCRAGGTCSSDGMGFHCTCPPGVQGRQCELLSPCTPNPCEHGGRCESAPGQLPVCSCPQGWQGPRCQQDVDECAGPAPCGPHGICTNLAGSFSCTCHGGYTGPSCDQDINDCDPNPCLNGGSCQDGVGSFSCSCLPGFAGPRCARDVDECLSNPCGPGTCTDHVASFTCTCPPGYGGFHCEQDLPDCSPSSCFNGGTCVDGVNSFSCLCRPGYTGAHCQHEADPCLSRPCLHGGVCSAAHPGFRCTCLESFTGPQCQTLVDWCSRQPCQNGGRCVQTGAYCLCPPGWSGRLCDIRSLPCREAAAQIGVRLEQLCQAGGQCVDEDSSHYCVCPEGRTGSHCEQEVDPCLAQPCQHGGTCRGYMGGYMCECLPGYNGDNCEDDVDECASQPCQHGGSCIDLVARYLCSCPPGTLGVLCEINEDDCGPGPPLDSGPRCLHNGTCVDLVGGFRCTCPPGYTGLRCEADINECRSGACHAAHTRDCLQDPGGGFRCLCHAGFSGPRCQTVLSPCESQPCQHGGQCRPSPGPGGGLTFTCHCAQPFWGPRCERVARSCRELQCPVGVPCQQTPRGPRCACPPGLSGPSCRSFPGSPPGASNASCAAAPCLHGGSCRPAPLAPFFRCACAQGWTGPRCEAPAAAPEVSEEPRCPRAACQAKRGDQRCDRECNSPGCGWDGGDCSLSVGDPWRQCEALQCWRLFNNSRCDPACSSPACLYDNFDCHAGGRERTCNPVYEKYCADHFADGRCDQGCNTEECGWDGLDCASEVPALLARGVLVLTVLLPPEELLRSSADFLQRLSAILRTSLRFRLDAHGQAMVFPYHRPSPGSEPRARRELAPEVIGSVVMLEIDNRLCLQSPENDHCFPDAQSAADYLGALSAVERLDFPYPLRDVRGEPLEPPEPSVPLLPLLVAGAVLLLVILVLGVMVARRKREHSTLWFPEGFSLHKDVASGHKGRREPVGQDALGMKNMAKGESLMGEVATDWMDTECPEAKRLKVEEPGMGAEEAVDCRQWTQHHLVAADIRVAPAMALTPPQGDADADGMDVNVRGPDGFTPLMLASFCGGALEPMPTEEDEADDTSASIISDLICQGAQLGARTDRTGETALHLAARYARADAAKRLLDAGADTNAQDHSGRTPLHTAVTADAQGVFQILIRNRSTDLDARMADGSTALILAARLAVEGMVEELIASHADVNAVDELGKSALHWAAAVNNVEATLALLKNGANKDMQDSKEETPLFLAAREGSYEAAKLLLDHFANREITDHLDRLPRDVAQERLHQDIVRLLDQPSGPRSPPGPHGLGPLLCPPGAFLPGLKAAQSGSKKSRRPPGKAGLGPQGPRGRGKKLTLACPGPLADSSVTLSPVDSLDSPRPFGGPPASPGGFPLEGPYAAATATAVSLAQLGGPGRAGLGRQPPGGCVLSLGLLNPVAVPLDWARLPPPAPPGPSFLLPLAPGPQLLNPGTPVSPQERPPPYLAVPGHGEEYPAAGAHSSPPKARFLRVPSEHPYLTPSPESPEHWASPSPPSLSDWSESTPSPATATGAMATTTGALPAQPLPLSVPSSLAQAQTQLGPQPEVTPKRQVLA

For `CCOC(=O)C[C@H]1[C@H](OC(=O)c2cc3ccccc3oc2=O)[C@@H](NC(=O)c2ccc3ccccc3n2)c2cc(OCCCO)ccc2N1C(=O)c1ccc2ccccc2n1`, the composite z-score in test [1] is 0.295; in test [5], 0.648; in test [7] it was -0.0773; in test [8], 1.03; in test [9] it was 1.12; in test [10], 0.183. In addition, the z-score in test [2] is -0.157 (inactive); in [3], 0.291 (inactive); in [4], -0.273 (inactive); in test [6] it was 1.5 (inactive).
Regarding `C[N+](C)(C)CCCCCCNC(=O)[C@@H]1C[C@@H]2C(=O)NCC(=O)N2[C@@H]1c1ccc(O)cc1`, the composite z-score in [1] was 1.53; in test [5] it was 2.39; in test [7], -0.0942; in test [8], 1.53; in [9], 1.06; in [10], -0.141. Further, the z-score in [2] was 0.302 (inactive); in [3], 0.274 (inactive); in test [4], -0.0145 (inactive); in test [6], -0.239 (inactive).
Take `COc1ccc(C#Cc2ccc3c(c2)[C@]2(C(=O)N3)[C@H](C(=O)O)[C@H]3C(=O)O[C@H](c4ccccc4)[C@H](c4ccccc4)N3[C@@H]2c2ccc(OCCO)cc2)cc1`: the composite z-score is 1.55 in test [1]; 2.37 in [5]; 0.054 in [7]; 1 in test [8]; 1.1 in test [9]; -0.0433 in [10]. Further, the z-score was 2.76 (inactive) in test [2], -0.0666 (inactive) in test [3], 1.08 (inactive) in test [4] and 2.26 (inactive) in test [6].
As to `CCCC[C@@H](O)C1=C(COc2ccccc2)Cn2c(=O)n(-c3ccccc3)c(=O)n2[C@H]1CO`, the composite z-score in test [1] is 0.0063; in [5], 0.94; in test [7], -0.285; in test [8], -0.376; in [9], -0.88; in [10], -0.229. In addition, the z-score is -2.31 (inactive) in [2], -1.82 (inactive) in [3], -1.17 (inactive) in test [4] and 1.87 (inactive) in test [6].
For the molecule `COC(=O)[C@@]1(Cc2ccc(OC)cc2)[C@H]2c3cc(C(=O)N4CCCC4)n(Cc4ccc(C)o4)c3C[C@H]2CN1C(=O)c1ccccc1`, the composite z-score in [1] turned out to be 0.622; in test [5], 3.24; in [7] it was 0.292; in test [8], 0.355; in [9], 1.07; in [10] it was 0.0059. Besides, the z-score in test [2] was -19.7 (active); in test [3] it was -15.7 (active); in test [4] it was -2.14 (inactive); in test [6] it was -0.715 (inactive).
`C=CC[C@]1(C(=O)N(C)C)N=C(c2ccc(OCCCO)cc2)O[C@H]1c1ccccc1`: the composite z-score is 1.43 in [1]; 3.59 in test [5]; 0.0158 in [7]; 0.364 in test [8]; 1.14 in test [9]; -0.0512 in test [10]. For the same molecule, the z-score in test [2] is -1.76 (inactive); in test [3], -3.16 (inactive); in test [4], -0.979 (inactive); in test [6], 0.896 (inactive).
As for `COc1ccc(C#Cc2ccc3c(c2)[C@]2(C(=O)N3)[C@H](C(N)=O)[C@H]3C(=O)O[C@H](c4ccccc4)[C@H](c4ccccc4)N3[C@@H]2c2ccc(O)cc2)cc1`, the composite z-score in test [1] is 1.56; in [5], 2.94; in test [7], -0.0258; in [8], 0.176; in test [9], 0.664; in [10], 0.391. Moreover, the z-score in [2] was 1.47 (inactive); in test [3] it was 0.107 (inactive); in [4], 2.28 (inactive); in [6] it was -0.103 (inactive).
Turning to `CC(C)CN1C(=O)[C@@]2(Cc3ccccc31)c1ccccc1C(=O)N(Cc1ccccc1)[C@H]2c1ccc(CO)cc1`, the composite z-score in test [1] was -0.594; in test [5], 0.771; in test [7] it was -0.131; in test [8], -0.34; in [9] it was -0.395; in test [10] it was -0.348. Besides, the z-score in test [2] is -0.0832 (inactive); in test [3], -0.519 (inactive); in [4], -1.46 (inactive); in test [6], -0.336 (inactive).
Regarding `CC1(C)[C@@H]2CC(C(O)C3C=CC4C(=O)N(c5ccccc5)C(=O)C4N3Nc3ccccc3F)=C[C@@H]1C2` (stereo not given in full), the composite z-score in [1] amounted to 1.53; in test [5], 3.19; in test [7], 0.155; in test [8] it was 0.791; in [9], 1.06; in test [10], 0.0066. The z-score in test [2] is -0.601 (inactive); in [3], 0.5 (inactive); in test [4], -0.382 (inactive); in test [6], -0.117 (inactive).
On to `CC(C)C[C@@H]1NC(=O)[C@@H]2C[C@H](C(=O)NCCCC[N+](C)(C)C)[C@H](c3cccc(OCCO)c3)N2C1=O`, for which the composite z-score was 1.31 in [1]; 0.622 in test [5]; -0.0123 in test [7]; 1.84 in test [8]; 1.04 in test [9]; -0.0069 in test [10]. The z-score is 1.14 (inactive) in test [2], 0.936 (inactive) in test [3], -0.567 (inactive) in test [4] and -0.329 (inactive) in test [6].
`C=CC[C@]1(C(=O)NCC(O)CO)N=C(c2ccc(OCCCO)cc2)O[C@H]1c1ccccc1N=[N+]=[N-]` (stereo not given in full): the composite z-score in test [1] was 1.03; in test [5] it was 3.31; in test [7], 0.406; in [8] it was -0.0496; in [9], -0.0588; in test [10], -0.142. Further, the z-score in test [2] was -0.285 (inactive); in test [3] it was -0.529 (inactive); in [4], -0.325 (inactive); in [6], 0.346 (inactive).
In the case of `COC(=O)[C@@]1(Cc2ccc(OC)cc2)[C@H]2c3cc(C(=O)N(C)C)n(CCF)c3C[C@H]2CN1C(=O)c1ccccc1`, the composite z-score was determined as 0.574 in [1]; 3.24 in test [5]; 0.411 in [7]; 0.296 in test [8]; 1.02 in test [9]; 0.0986 in test [10]. The z-score in [2] was 0.215 (inactive); in test [3], 1.25 (inactive); in test [4] it was 0.167 (inactive); in test [6], -0.0418 (inactive).
Turning to `[N-]=[N+]=NCc1ccccc1C[C@@]1(C(=O)NCCN2CCOCC2)N=C(c2ccc(OCCCO)cc2)O[C@@H]1c1ccccc1CN=[N+]=[N-]`, the composite z-score is 1.56 in test [1]; 2.84 in [5]; 0.146 in [7]; 1.11 in [8]; 1.08 in [9]; 0.177 in test [10]. Further, the z-score in test [2] is -0.0759 (inactive); in test [3] it was -0.67 (inactive); in test [4], 2.01 (inactive); in test [6], 1.24 (inactive).
As for `CN(C)C(=O)[C@@]1(CCC(=O)OC(C)(C)C)N=C(c2ccc(OCCCO)cc2)O[C@H]1c1ccccc1N=[N+]=[N-]`, the composite z-score in [1] was 1.54; in test [5], 3.82; in [7], 0.126; in [8], 1.09; in [9] it was 1.09; in test [10], 0.101. For the same molecule, the z-score was 0.82 (inactive) in [2], 0.217 (inactive) in test [3], 0.701 (inactive) in [4] and -0.0123 (inactive) in test [6].
In the case of `COC(=O)C(CC#Cc1ccc2c(c1)[C@]1(C(=O)N2)[C@H](c2ccc(O)cc2)N2[C@H](c3ccccc3)[C@H](c3ccccc3)OC(=O)[C@H]2[C@@H]1C(N)=O)C(=O)OC`, the composite z-score in [1] is -1.37; in test [5], -0.759; in test [7] it was -0.189; in test [8], -2.58; in test [9], -1.06; in test [10], 0.162. Also, the z-score in test [2] was -0.731 (inactive); in test [3], -0.55 (inactive); in test [4], -0.438 (inactive); in test [6] it was 2.23 (inactive).
In the case of `O=C1O[C@H](c2ccccc2)[C@H](c2ccccc2)N2[C@H]1[C@@H](C(=O)N1CCN(c3ncccn3)CC1)[C@]1(C(=O)Nc3ccc(C#CCCO)cc31)[C@H]2c1ccccc1OCCO`, the composite z-score in [1] is 1.54; in [5] it was 2.79; in test [7] it was -0.166; in test [8], 0.942; in test [9], 1.06; in test [10], -0.0014. In addition, the z-score in test [2] is 1.36 (inactive); in [3], -1.62 (inactive); in [4], 3.87 (inactive); in test [6] it was 0.797 (inactive).
Turning to `[N-]=[N+]=Nc1ccccc1[C@@H]1OC(c2ccc(OCCCO)cc2)=N[C@]1(CCS(=O)(=O)c1ccccc1)C(=O)NCc1ccccc1`, the composite z-score turned out to be 1.13 in test [1]; 3.23 in test [5]; 0.813 in test [7]; 0.326 in [8]; 1.12 in test [9]; 0.203 in test [10]. Also, the z-score was 0.728 (inactive) in [2], -0.111 (inactive) in test [3], 0.635 (inactive) in test [4] and 0.846 (inactive) in test [6].
With `C=CCNC(=O)[C@H]1[C@@H]2C(=O)O[C@@H](c3ccccc3)[C@@H](c3ccccc3)N2[C@@H](c2ccc(OCCO)cc2)[C@]12C(=O)N(C(=O)OCCOC)c1ccc(C#CC3=CCCCC3)cc12`, the composite z-score was 1.55 in test [1]; 2.76 in test [5]; -0.0477 in [7]; 0.826 in [8]; 1.09 in [9]; -0.0237 in [10]. In addition, the z-score was 0.573 (inactive) in test [2], 0.656 (inactive) in test [3], 2.97 (inactive) in [4] and 1.89 (inactive) in test [6].
Regarding `CC(C)=CCCC(C)=CC(O)C1C=CC2C(=O)N(c3ccccc3)C(=O)C2N1Nc1ccc([N+](=O)[O-])cc1` (stereo not given), the composite z-score in [1] is 1.52; in [5] it was 3.8; in test [7], 0.0634; in [8], -0.14; in [9] it was 1.12; in test [10] it was 0.0466. In addition, the z-score in test [2] was -0.706 (inactive); in [3], -0.589 (inactive); in test [4], 8.22 (active); in test [6], -0.867 (inactive).
